From ChEMBL document CHEMBL1961873, “Compounds: GSK PKIS; Assays: Nanosyn kinase panel” (2012)

Experiments:
[1] = molecular target: Tyrosine-protein kinase CSK (Homo sapiens) (UniProt P41240); conditions: at 1 µM;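 note: each value is an averaged inhibition reading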
[2] = molecular target: T1, Discoidin domain-containing receptor 2 (Homo sapiens) (UniProt Q16832); conditions: at 0.1 µM
T1 sequence (whole entry): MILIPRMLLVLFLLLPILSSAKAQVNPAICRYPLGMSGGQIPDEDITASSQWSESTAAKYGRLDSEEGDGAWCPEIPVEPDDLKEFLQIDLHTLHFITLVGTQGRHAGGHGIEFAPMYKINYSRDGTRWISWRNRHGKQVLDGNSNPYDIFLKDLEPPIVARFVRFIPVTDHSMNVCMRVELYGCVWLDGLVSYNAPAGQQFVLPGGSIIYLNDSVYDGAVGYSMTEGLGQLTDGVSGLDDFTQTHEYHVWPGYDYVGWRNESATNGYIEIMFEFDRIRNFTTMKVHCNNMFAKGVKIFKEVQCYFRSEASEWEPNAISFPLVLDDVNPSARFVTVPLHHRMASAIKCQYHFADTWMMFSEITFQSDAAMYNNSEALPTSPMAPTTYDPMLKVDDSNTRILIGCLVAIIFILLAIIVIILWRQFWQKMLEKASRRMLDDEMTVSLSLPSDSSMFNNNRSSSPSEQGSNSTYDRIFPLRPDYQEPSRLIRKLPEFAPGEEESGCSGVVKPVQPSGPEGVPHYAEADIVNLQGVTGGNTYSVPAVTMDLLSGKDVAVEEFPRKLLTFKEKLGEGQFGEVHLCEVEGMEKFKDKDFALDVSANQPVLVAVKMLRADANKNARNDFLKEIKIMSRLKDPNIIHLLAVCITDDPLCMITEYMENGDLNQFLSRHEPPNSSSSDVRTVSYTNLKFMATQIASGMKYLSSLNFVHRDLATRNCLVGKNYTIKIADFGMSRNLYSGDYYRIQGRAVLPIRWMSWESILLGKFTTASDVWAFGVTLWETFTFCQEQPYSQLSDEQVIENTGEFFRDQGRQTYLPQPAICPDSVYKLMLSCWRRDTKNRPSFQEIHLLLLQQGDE

[3] = molecular target: T1, Discoidin domain-containing receptor 2 (Homo sapiens); conditions: at 1 µM
[4] = molecular target: Epidermal growth factor receptor (Homo sapiens) (UniProt P00533); conditions: at 0.1 µM
Sequence of Epidermal growth factor receptor (Homo sapiens) (P00533 whole entry): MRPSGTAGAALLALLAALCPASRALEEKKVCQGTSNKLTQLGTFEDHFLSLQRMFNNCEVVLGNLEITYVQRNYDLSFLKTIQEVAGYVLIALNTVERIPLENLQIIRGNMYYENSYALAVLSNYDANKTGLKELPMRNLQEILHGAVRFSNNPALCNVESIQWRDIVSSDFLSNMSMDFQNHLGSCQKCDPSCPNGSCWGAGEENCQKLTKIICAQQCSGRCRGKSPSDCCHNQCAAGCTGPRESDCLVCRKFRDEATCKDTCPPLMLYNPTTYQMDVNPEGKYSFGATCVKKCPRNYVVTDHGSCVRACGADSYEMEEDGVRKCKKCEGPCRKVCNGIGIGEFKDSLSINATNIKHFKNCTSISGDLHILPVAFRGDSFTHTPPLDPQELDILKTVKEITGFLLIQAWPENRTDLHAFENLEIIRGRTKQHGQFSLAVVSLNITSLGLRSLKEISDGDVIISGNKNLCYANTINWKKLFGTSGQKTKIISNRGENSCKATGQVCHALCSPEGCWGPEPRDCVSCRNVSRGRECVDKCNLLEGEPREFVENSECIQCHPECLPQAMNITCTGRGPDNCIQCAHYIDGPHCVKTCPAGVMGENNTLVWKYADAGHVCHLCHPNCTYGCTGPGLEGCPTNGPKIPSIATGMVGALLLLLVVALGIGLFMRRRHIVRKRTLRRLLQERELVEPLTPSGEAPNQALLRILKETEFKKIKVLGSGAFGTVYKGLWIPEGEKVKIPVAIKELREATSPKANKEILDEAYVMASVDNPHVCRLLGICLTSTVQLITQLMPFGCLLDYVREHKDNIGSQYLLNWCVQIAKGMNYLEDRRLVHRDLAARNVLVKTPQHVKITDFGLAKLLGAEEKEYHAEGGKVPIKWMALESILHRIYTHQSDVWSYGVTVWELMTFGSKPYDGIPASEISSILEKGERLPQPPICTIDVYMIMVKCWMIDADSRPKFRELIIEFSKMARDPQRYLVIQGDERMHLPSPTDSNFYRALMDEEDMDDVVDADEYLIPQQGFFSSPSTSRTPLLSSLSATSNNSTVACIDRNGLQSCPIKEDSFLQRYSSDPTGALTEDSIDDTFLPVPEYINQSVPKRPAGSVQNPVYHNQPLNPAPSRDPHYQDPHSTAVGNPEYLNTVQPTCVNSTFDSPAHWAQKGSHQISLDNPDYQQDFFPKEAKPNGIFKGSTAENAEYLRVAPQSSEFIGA

[5] = molecular target: Epidermal growth factor receptor (Homo sapiens) (UniProt P00533); conditions: at 1 µM
[6] = system: Epidermal growth factor receptor (Homo sapiens), P00533 [L858R]; conditions: at 0.1 µM
[7] = system: Epidermal growth factor receptor (Homo sapiens), P00533 [L858R]; conditions: at 1 µM
[8] = system: Epidermal growth factor receptor (Homo sapiens), P00533 [L861Q]; conditions: at 0.1 µM
[9] = system: Epidermal growth factor receptor (Homo sapiens), P00533 [L861Q]; conditions: at 1 µM
[10] = system: Epidermal growth factor receptor (Homo sapiens), P00533 [T790M]; conditions: at 0.1 µM
[11] = system: Epidermal growth factor receptor (Homo sapiens), P00533 [T790M]; conditions: at 1 µM
[12] = system: Epidermal growth factor receptor (Homo sapiens), P00533 [L858R,T790M]; conditions: at 0.1 µM
Sequence of Epidermal growth factor receptor (Homo sapiens), P00533 [L858R,T790M] (P00533 whole entry T790M/L858R, looked up): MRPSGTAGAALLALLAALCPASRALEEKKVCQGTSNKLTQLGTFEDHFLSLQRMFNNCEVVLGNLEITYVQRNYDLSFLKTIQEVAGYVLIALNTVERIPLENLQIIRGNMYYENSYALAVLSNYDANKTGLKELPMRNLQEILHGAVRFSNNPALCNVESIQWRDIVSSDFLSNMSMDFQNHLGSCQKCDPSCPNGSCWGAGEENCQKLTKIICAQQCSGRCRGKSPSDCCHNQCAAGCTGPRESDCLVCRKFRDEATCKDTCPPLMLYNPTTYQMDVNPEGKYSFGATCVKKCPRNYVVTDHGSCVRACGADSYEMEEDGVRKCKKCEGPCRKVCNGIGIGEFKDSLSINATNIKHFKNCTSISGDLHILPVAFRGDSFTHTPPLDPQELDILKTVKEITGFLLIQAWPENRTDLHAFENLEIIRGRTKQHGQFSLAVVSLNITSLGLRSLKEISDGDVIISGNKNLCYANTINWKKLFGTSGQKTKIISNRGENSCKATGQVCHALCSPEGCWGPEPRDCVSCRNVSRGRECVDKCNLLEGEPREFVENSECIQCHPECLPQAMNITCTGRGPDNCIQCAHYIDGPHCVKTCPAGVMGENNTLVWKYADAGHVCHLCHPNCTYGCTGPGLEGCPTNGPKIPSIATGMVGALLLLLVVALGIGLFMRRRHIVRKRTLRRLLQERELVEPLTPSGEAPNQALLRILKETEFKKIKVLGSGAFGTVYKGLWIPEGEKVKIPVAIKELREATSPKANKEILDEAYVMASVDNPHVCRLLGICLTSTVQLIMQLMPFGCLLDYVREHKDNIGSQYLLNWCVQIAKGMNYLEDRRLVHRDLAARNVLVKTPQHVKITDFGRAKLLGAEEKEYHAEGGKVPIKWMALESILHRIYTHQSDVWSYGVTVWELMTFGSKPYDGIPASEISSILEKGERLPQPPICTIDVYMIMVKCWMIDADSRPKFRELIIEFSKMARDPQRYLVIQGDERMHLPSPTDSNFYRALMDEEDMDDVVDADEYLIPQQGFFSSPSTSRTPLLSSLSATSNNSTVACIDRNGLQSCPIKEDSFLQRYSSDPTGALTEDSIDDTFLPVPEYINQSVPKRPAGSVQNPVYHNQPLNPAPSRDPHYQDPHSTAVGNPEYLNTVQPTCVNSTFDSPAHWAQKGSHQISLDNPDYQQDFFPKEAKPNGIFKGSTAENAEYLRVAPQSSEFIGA

[13] = system: Epidermal growth factor receptor (Homo sapiens), P00533 [L858R,T790M]; conditions: at 1 µM
[14] = molecular target: Ephrin type-A receptor 2 (Homo sapiens) (UniProt P29317); conditions: at 0.1 µM
Sequence of Ephrin type-A receptor 2 (Homo sapiens) (P29317 whole entry): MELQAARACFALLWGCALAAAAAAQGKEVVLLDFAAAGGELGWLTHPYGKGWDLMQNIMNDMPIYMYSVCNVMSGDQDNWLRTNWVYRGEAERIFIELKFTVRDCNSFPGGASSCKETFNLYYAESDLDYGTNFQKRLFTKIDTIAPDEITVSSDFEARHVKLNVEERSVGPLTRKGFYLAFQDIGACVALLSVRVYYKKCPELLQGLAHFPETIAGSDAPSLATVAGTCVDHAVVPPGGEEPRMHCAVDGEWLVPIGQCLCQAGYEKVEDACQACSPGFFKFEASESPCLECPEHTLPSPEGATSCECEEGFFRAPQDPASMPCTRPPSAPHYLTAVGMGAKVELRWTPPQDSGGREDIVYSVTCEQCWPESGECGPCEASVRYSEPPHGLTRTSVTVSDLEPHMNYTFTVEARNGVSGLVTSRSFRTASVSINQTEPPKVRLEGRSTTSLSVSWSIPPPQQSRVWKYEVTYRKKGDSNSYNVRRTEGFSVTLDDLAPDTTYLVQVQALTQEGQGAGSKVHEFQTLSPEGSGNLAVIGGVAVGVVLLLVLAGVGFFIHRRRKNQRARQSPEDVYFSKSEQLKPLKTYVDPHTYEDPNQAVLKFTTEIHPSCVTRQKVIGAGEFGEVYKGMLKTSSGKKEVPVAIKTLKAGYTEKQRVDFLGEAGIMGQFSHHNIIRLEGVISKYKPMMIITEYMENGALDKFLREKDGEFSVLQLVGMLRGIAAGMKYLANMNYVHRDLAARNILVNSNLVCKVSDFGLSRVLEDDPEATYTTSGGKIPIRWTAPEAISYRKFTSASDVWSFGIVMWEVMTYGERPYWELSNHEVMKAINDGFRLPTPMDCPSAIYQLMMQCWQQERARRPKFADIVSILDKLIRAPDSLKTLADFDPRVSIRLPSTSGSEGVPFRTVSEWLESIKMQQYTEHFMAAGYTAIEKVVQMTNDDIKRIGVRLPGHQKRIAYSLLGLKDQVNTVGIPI

[15] = molecular target: Ephrin type-A receptor 2 (Homo sapiens) (UniProt P29317); conditions: at 1 µM
[16] = molecular target: T2, Ephrin type-A receptor 3 (Homo sapiens) (UniProt P29320); conditions: at 0.1 µM
T2 sequence (whole entry): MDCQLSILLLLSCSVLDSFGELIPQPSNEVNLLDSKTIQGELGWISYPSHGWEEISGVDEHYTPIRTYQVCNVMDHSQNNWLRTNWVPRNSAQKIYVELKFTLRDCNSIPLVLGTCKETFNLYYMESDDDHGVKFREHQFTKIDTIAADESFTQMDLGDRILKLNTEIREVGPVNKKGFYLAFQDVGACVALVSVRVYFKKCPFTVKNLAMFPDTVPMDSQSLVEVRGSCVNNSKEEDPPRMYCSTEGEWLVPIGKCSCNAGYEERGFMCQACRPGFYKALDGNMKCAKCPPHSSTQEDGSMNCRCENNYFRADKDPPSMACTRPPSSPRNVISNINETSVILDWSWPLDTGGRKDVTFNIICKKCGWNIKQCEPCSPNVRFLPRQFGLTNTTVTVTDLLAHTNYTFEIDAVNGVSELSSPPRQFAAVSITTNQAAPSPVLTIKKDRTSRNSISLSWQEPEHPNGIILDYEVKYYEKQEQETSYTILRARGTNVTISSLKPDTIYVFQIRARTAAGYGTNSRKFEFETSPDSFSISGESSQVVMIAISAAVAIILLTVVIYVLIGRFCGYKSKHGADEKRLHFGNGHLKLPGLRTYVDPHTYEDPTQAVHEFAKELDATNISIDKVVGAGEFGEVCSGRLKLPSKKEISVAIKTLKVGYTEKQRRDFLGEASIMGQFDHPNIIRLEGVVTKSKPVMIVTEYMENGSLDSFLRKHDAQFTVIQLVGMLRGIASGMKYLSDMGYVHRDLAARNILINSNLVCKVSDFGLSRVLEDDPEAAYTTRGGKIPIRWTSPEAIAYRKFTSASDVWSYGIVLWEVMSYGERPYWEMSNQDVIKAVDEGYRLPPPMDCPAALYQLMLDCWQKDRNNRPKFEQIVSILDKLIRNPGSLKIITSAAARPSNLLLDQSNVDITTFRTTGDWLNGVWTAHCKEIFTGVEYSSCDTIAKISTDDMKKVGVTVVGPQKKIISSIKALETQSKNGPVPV

[17] = molecular target: T2, Ephrin type-A receptor 3 (Homo sapiens); conditions: at 1 µM
[18] = molecular target: Ephrin type-A receptor 4 (Homo sapiens) (UniProt P54764); conditions: at 0.1 µM
Sequence of Ephrin type-A receptor 4 (Homo sapiens) (P54764 whole entry): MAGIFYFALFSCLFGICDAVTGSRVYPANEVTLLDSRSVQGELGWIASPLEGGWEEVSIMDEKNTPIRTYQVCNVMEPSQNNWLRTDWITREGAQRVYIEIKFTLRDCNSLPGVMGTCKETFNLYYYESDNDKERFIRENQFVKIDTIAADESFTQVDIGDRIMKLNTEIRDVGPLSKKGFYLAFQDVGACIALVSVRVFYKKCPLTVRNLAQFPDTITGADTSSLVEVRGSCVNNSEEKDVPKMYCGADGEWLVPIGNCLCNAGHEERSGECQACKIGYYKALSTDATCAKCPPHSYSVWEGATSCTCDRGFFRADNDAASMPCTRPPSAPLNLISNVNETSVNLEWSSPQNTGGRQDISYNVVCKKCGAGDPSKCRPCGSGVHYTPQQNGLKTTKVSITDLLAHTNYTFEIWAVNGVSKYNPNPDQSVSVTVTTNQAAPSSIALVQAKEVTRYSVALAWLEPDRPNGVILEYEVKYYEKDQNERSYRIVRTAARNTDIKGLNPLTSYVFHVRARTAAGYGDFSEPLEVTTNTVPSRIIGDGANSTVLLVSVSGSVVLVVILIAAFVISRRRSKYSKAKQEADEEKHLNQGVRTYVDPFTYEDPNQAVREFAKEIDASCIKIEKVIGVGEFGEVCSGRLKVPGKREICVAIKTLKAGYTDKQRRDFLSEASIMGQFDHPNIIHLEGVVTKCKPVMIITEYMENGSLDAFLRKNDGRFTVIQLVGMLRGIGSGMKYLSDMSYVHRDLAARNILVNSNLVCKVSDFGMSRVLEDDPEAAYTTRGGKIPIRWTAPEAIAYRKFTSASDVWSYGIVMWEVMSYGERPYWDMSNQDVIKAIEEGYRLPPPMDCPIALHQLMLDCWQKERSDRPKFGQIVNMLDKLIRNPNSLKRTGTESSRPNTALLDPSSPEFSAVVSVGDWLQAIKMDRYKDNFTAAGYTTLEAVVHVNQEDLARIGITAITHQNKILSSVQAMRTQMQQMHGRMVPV

[19] = molecular target: Ephrin type-A receptor 4 (Homo sapiens) (UniProt P54764); conditions: at 1 µM
[20] = molecular target: T3, Ephrin type-B receptor 2 (Homo sapiens) (UniProt P29323); conditions: at 0.1 µM;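 note: reported as mean inhibition of EPHB2, from the GSK PKIS dataset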
T3 sequence (whole entry): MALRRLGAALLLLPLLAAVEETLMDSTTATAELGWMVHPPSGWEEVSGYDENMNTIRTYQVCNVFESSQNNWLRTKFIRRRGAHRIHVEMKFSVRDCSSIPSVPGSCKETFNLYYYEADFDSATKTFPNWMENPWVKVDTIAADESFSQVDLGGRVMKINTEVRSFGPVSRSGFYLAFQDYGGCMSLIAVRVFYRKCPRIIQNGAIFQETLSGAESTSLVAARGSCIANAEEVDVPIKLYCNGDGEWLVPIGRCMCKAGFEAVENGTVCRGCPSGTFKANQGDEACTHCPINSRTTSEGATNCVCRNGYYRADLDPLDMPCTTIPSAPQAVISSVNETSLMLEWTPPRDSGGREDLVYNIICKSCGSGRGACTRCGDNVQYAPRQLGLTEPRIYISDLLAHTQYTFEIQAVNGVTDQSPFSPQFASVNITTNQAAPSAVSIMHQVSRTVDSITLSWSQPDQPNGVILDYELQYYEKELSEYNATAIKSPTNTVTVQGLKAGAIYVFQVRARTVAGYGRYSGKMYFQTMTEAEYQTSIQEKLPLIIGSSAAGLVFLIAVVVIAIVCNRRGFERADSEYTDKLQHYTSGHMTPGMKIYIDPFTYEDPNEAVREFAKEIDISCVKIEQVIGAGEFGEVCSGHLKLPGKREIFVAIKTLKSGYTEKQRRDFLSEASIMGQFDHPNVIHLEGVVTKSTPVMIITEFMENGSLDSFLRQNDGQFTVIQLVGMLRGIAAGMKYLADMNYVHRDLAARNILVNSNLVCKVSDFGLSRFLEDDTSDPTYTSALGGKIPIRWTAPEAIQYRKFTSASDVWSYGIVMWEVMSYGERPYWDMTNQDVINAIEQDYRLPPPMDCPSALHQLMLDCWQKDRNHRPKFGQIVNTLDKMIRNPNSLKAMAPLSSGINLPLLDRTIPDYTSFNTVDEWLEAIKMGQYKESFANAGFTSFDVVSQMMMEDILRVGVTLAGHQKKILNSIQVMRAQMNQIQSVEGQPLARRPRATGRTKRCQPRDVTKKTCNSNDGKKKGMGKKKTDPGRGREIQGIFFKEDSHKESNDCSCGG

Sequence of Tyrosine-protein kinase CSK (Homo sapiens) (P41240 2-450 limits assumed): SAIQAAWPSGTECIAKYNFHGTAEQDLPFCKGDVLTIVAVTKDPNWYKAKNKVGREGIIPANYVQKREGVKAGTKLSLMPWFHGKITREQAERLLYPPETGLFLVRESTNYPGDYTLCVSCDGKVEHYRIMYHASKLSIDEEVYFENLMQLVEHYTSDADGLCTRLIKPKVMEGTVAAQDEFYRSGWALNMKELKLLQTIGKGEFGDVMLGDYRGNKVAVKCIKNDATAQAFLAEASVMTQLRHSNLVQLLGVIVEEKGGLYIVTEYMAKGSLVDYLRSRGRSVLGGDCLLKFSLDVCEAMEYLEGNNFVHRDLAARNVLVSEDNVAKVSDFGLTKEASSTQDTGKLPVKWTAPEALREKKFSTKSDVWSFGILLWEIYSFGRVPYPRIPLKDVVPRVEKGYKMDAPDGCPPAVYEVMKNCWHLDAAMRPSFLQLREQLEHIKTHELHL

SMILES	inhibition [1]	inhibition [2]	inhibition [3]	inhibition [4]	inhibition [5]	inhibition [6]	inhibition [7]	inhibition [8]	inhibition [9]	inhibition [10]	inhibition [11]	inhibition [12]	inhibition [13]	inhibition [14]	inhibition [15]	inhibition [16]	inhibition [17]	inhibition [18]	inhibition [19]	inhibition [20]
Cc1cc(-c2ccco2)cc(C)c1/C=C/c1cncc(-c2nn[nH]n2)c1	3.48%	-0.16%	0.34%	3.32%	6.27%	0.25%	0.27%	-0.29%	2.11%	1.06%	1.13%	-2.33%	0.17%	1.36%	1.78%	-0.31%	0.86%	1.64%	3.95%	-9.41%
CCn1c(-c2nonc2N)nc2c(C#CCN)ncc(OCCCN)c21	2.55%	3.32%	3.8%	2.15%	8.32%	2.24%	5.46%	-0.07%	9.43%	-0.87%	5.94%	3.07%	5.28%	5.32%	1.78%	-2.35%	-1%	-3.41%	3.82%	-6%
CCn1c(-c2nonc2N)nc2c(C#CC(C)(C)O)ncc(OCC3CCNCC3)c21	3.99%	-0.24%	1.71%	-3.91%	-3.68%	2.79%	6.24%	3.74%	2.43%	1.64%	3.59%	2.99%	3.17%	-2.64%	-3.81%	-0.49%	-1.92%	7.43%	7.66%	1.63%
COc1cc2c(cc1Nc1nc(Nc3ccsc3C(N)=O)c3cc[nH]c3n1)N(C(=O)CN(C)C)CCC2	-4.71%	2.81%	5.59%	–	–	0.26%	20.5%	0.9%	8.73%	8.68%	55%	29.8%	77.5%	1.21%	-1.44%	1.88%	-0.28%	0.13%	4.13%	-6.85%
CCn1c(-c2nonc2N)nc2c(C#CC(C)(C)O)nc(O[C@@H](CN)c3ccccc3)cc21	-5.08%	-0.22%	0.1%	1.88%	7.41%	-1.92%	4%	-0.6%	-1.72%	-1.47%	-1.37%	0.5%	-1.45%	-2.73%	-4.53%	-1.47%	-0.7%	-1.14%	-4.76%	-2.94%
NS(=O)(=O)c1ccc(N/C=C2\C(=O)Nc3ccc4ncsc4c32)cc1	3.86%	1.19%	3.5%	2.49%	5.22%	4.28%	5.3%	2.44%	3.42%	0.93%	0.85%	4.07%	3.15%	1.01%	1.66%	3.37%	6.86%	8.05%	22.4%	9.09%
NC(=O)c1sc(-n2cnc3cc(C(F)(F)F)ccc32)cc1OCc1ccccc1Br	-1.04%	1.02%	1.34%	3.48%	6.56%	-1.95%	0.99%	1.64%	1.19%	0.21%	0.23%	-0.11%	-0.24%	2.18%	0.32%	3.31%	1.36%	4.57%	8.16%	-4.03%
